# Source: PubChem BioAssay (National Center for Advancing Translational Sciences (NCATS))
# Sampled rows, rich in hits. Any-hit rate of the full collection: about 21%.
# AMA1 RON2 block: qHTS for Inhibitors of AMA1-RON; Towards Development of Antimalarial Drug Lead: Primary Screen; Potency, µM (highest dose often 58.2 µM), most hits filed as inhibitors; 360,000 tested, 0.2% active; AlphaScreen AMA1-biotinylated RON2 peptide binding; Plasmodium falciparum AMA1 (3D7) - RON2 peptide interaction; also: nearly all actives have a fitted effect of over 45% in size
#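 AMA1 (3D7) with his tag at 25 nM final met compounds first, then biotinylated RON2 peptide at 25 nM; detection used donor plus acceptor beads, 10 µg/mL apiece, read by AlphaScreen after 30 min at room temperature.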
# Shiga toxin inh: A qHTS for Small Molecule Inhibitors of Shiga Toxin | Vero cells, Shiga toxin protein synthesis inhibition reporter | inhibition, % at 38.7 µM | 290,000 tested, 9.2% active | AID 2315, 2010; in the data active = inhibition mostly above about 28%, no sharp cut-off; inactive = mostly below about 43%
# Pf growth 48h: Primary qHTS for delayed death inhibitors of the malarial parasite plastid, 48 hour incubation | P. falciparum luciferase growth in erythrocytes, 48 h | 310,000 tested, 5.9% active | Potency, µM (titrated, usually from 28.7 µM), usual class: inhibitors
#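 Firefly luciferase activity from engineered P. falciparum reports growth; inhibitors lower the luminescent signal. Cultures contained 2% hematocrit erythrocytes at 0.1% final parasitemia.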
# Cycloheximide cs: Cycloheximide Counterscreen for Small Molecule Inhibitors of Shiga Toxin. cell reporter, cycloheximide protein synthesis inhibition counterscreen. max response, %. 300,000 tested, 12% active. AID 2314, 2010; in the data active = max response mostly above about 13%, no sharp cut-off; inactive = mostly below about 14%; also: read at 38.3 µM for the half of the compounds with a filed dose
# Pf growth 96h: Primary qHTS for delayed death inhibitors of the malarial parasite plastid, 96 hour incubation; AID 504834, 2011; 320,000 tested, 6.9% active; P. falciparum luciferase reporter growth, 96 h; Potency, µM (titrated, usually from 28.7 µM), hits mostly inhibitors
#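 Delayed-death screen, second-generation endpoint: infected erythrocytes, 2% hematocrit, 0.05% parasitemia final; 96 hours at 37 C, 5% CO2; luciferase detection reagent; luminescence decrease equals reduced growth.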
# HCV inh: qHTS Assay for Inhibitors of Hepatitis C Virus (HCV); AID 651820, 2012; 340,000 tested, 3.4% active; Potency, µM (series often up to 41.8 µM), most hits filed as inhibitors; Huh7.5.1 HCVcc-Cre infection, luciferase reporter, 44 h
#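 Cells seeded at 1,000/well and cultured 4 h, then compounds added followed by HCVcc-Cre virus (~0.5 moi). After 44 h further culture, luciferase substrate was added, plates held 15 min at room temperature, and luminescence read for 15 sec.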
# A number is an active result; 0 = inactive; ? = inconclusive; - = not tested or not shown; + = active, no number; [ ] = another dose, or the depositor's remark. Unless noted, calls follow the shape of the dose curve; as a rule, active = well fitted curve in the direction sought with a large enough effect; inconclusive = small, poorly fitted or top-dose-only effect, or another doubt; inactive = no such curve, though single readings can be large; an effect the other way counts as inactive or inconclusive.
SMILES,AMA1 RON2 block,Shiga toxin inh,Pf growth 48h,Cycloheximide cs,Pf growth 96h,HCV inh
O=C(NCCN1CCOCC1)Nc1ccc(Cl)cc1,0,0,0,13.1,4.65µM,0
C=CCNC(=S)/C(=C(/[O-])c1ccc([N+](=O)[O-])cc1)[n+]1ccccc1,0,0,0,0,0,0
CCOC(=O)c1ccc(NC(=O)C2CCCN(c3cnccn3)C2)cc1 (centres undefined),0,34,0,29,0,0
O=C(Nc1nncs1)C1COc2ccccc2O1 (centres undefined),0,50,0,14,0,0
O=C(Nc1nccs1)c1ccc2ccccc2n1,0,120,0,45,0,0
O=C(CSc1nc2ccccc2c(=O)n1-c1ccc(OC(F)F)cc1)NC1CC1,0,-,0,-,0,0
Cc1cccc(-n2ncc3c(NCc4ccccc4)ncnc32)c1,0,+,0,28.6,0,?
CC(=NNC(=O)c1ccncc1)c1cccc(Cl)c1,0,-,-,-,-,0
O=C(CN(C(=O)CCC(=O)Nc1nccs1)c1ccc2c(c1)OCO2)NCc1ccccc1,0,0,?,0,0,0
Cc1cccc(-n2ncc3c(NCc4cccs4)ncnc32)c1,0,114.4,0,22.6,0,0
Cc1ccc(C(=O)Cc2ccccc2)cc1,0,-,-,-,-,0
CCOC(=O)N1CCN(c2ncnc3c2cnn3-c2ccc(OC)cc2)CC1,0,0,0,0,0,0
Cc1cc(C)nc(NC(=NCCc2c[nH]c3ccccc23)NC(=O)Nc2cccc([N+](=O)[O-])c2)n1,0,0,3.3µM,0,0,0
O=C(OCC(=O)c1ccc[nH]1)c1ccc(F)c(S(=O)(=O)N2CCOCC2)c1,0,-,-,-,-,0
O=C(NCc1ccncc1)c1cn(-c2ccccc2)nc1-c1cccnc1,0,0,15µM,0,?,0
Cc1nn(CC(=O)NCCc2ccc(Cl)cc2Cl)c(C)c1[N+](=O)[O-],0,0,12µM,0,?,?
CC(=O)O[C@H]1C[C@@]2(C)[C@@H](C[C@@H](O)[C@H]3[C@@]4(C)CC[C@@H](O)[C@@H](C)[C@@H]4CC[C@@]32C)/C1=C(\CCC=C(C)C)C(=O)O,0,-,12µM,-,?,?
COc1cc(O)sc1C=Nc1ccc(Cl)cc1,0,42,0,31,?,0
Cc1oc(-c2ccc(Cl)cc2)nc1CS(=O)CC(=O)NC1CCCCC1 (centres undefined),0,0,0,0,0,0
Cc1noc(C)c1COc1ccccc1C(=O)NCCOc1ccccc1,0,-,?,-,?,0
Cc1ccc(OCC(=O)c2cc(C)n(Cc3cccs3)c2C)c([N+](=O)[O-])n1,0,0,0,36.2,0,?
Cc1ccc(OCCn2cc(C=O)c3ccccc32)cc1,0,0,0,0,0,0
O=C(Nc1ccn(CCCNCc2ccccc2)c(=O)n1)OCc1ccccc1,0,-,-,-,-,0.56µM
COc1cccc(CNC(=O)CN2C(=O)CSc3ccc(S(=O)(=O)N4CCCCC4)cc32)c1,0,0,?,0,?,0
O=C(N/N=C/c1c(O)n(-c2ccccc2Cl)c(=O)c2ccccc12)c1cccnc1,0,0,?,0,?,0
SMILES,AMA1 RON2 block,Shiga toxin inh,Pf growth 48h,Cycloheximide cs,Pf growth 96h,HCV inh
O=C1c2ccccc2C(=O)N1CCCc1nc(-c2ccncc2)no1,0,0,0,0,0,0
Brc1ccc(-c2noc(CCc3ccccc3)n2)o1,0,84,-,17,?,0
COc1cc2c(cc1OC)CN(C(=O)CCNC(=O)c1ccccc1Cl)CC2,0,-,-,-,-,0
CCCCC(=O)NC(=S)Nc1cccc(NC(=O)c2ccco2)c1,0,0,0,0,0,?
O=C(N/N=C/c1ccc(O)cc1O)NC12CC3CC(CC(C3)C1)C2,0,33,?,24,0,0
Cn1c(-c2ccc3ccccc3n2)nc2cnccc21,0,49,0,27,0,0
COc1ccc(NC(=O)c2cc(-c3sc(NC(=O)c4ccccc4)nc3C)n(-c3ccc(Br)cc3)n2)cc1,0,-,-,-,-,-
COc1cc2cc(-c3ccc(OC)c(OC)c3C)nc(N)c2cc1OC,0,-,-,-,-,18µM
Cc1cccc(C(=O)O/N=C(/c2ccccc2)c2ccncc2)c1,?,0,0,0,?,0
O=C(c1cccc(S(=O)(=O)N2CCCC2)c1)N1CCCC(C(F)(F)F)C1 (centres undefined),0,-,0,-,0,0
Cc1cc(C)c2c(n1)nn1c(N3CCN(c4ccccn4)CC3)cc(C)nc21,-,0,0,0,3.29µM,0
CC(=O)NC(c1ccccc1)c1c(O)ccc2ccccc12 (centres undefined),0,0,0,0,0,0
O=C(CCc1nnc(CCCCc2ccccc2)o1)NCCn1cccn1,0,0,0,0,0,0
O=C(CCc1ccc(S(=O)(=O)N2CCOCC2)cc1)OCC(=O)c1ccccc1F,0,-,-,-,-,0
Cc1ccc(Cn2nnnc2CN2CCC(O)(c3ccc(F)cc3)CC2)cc1,0,0,13.1µM,0,0,0
CN(CC(=O)Nc1ccc(Cl)cc1)C(=O)CCc1nc2sc3c(c2c(=O)[nH]1)CCCC3,0,-,0,-,?,0[8.37 µM]
Cc1cc2ncc(-c3ncc(C(F)(F)F)cc3Cl)cn2n1,0,0,0,15,0,0
CS(=O)(=O)N(CC(=O)NN=C1CCCCCC1)c1ccc(Oc2ccccc2)cc1,0,0,0,0,0,?
CCN1C=C(C(=O)OC)C(c2cccc(C)c2)C(C(=O)OC)=C1,0,0,-,0,12µM,0
CCC(=O)NC(=S)Nc1ccc(NC(=O)c2ccco2)cc1,0,58.8,?,29.2,?,0
COCCOc1ccc(C(F)(F)F)cc1NC(=O)COC(=O)c1c(C)noc1C,0,0,9.3µM,0,4.7µM,0
COCc1c(C(=O)OC)nnn1-c1ccc(C(F)(F)F)cc1[N+](=O)[O-],0,0,?,0,0,0
Cc1ccc2cc(CCNC(=O)c3ccco3)c(=O)[nH]c2c1,0,63,0,31,-,0
COc1ccc(C(=O)/C=C/Nc2ccc(S(=O)(=O)Nc3ncccn3)cc2)cc1,-,0,0,20,0,0
COc1ccc(C(=O)N2N=C(c3cccc(NS(C)(=O)=O)c3)CC2c2cccs2)cc1 (centres undefined),0,0,?,0,0,0
O=C(/C=C/c1ccco1)Nc1ccc(CN2CCOCC2)cc1,0,46,0,41,0,0
CN[C@H]1C[C@@H](c2ccccc2)N(C(C)=O)C[C@H]1CO,0,-,-,-,-,-
